Reference: PubChem BioAssay AID1508622 (National Center for Advancing Translational Sciences (NCATS), 2021)
The source made the active and inactive calls. The call rests on the fitted dose curve; in most records, active means well fitted activation curve with a large enough effect; inconclusive means small, poorly fitted or top-dose-only effect; inactive means no such curve, though single readings can be large or run the other way.

Test: Confirmatory qHTS for Identification of Small Molecule Activators of Huntingtin-Antisense Promoter Activity
Details: HEK293 HTT-AS promoter firefly luciferase reporter, 24 h; series mostly up to 57.5 µM; activity change, positive = activation: at the top concentration
In short: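 Activity normalized between vehicle control (0%) and zero RLU (-100%) from firefly luminescence (Dual-Glo). Compounds, up to 57.5 uM final, incubated 24 h at 37C on HEK293 reporter cells plated 24 h earlier.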
Potency means the concentration at half of the fitted maximal effect.

Structure (SMILES)	activity change, positive = activation	Potency
COc1ccc(CCNC(=O)c2ccc3c(c2)CCN3S(=O)(=O)c2ccc(C)cc2)cc1OC	-25.9% (inactive)	
CC(C)c1ccc(NC(=O)c2ccc(F)c(S(=O)(=O)N3CCc4ccccc43)c2)cc1	-31.5% (inactive)	
Cc1ccccc1NC(=O)c1sc2nc3c(cc2c1N)CN(Cc1ccccc1)CC3	-27.9% (inactive)	
Cc1ccccc1C(=O)NCc1ccc2c(c1)CCN2C(=O)c1ccccc1	-51% (inactive)	
CCN(CC)c1ccc(NC(=O)c2sc3nc(-c4ccccc4)cn3c2C)cc1	-7.86% (inactive)	
CCOc1ccccc1CNC(=O)C(CC)n1nc(C)c2c(C)n(-c3ccccc3)nc2c1=O (centres undefined)	-42.6% (inactive)	
Cc1ccc(CNC(=O)c2c(Nc3ccccc3C)sc(C(=O)c3ccc(F)cc3)c2N)cc1	-52.7% (inactive)	
Cc1ccc(C)c(N2CCN(C(=O)C3CCN(c4nc(-c5ccc(C(C)C)cc5)no4)CC3)CC2)c1	-94.5% (inactive)	
COc1ccc(-c2nc(N3CCOCC3)c3sc(CN(C)c4ncc(C(=O)NO)cn4)cc3n2)cn1	2.64% (inactive)	
O=C(Nc1cccc(F)c1)c1cnc2sc(N3CCCC3)nn2c1=O	-61.2% (inactive)	
CCOc1ccc(C2=C(C(=O)CC)Sc3nncn3N2C(=O)CC)cc1	-69.2% (inactive)	
COc1ccc(C(C)n2c(C)c3c(C)nnc(C)c3c2C)cc1 (centres undefined)	-16.4% (inactive)	
Cc1ccc(SCc2nc(-c3ccc(C(=O)NCc4ccccc4Cl)cc3)oc2C)cc1	-12.5% (inactive)	
COc1ccc(NC(=O)CSc2nc(-c3ccco3)cc(C(F)(F)F)n2)cc1OC	-81.3% (inactive)	
COc1ccccc1CCNC(=O)C(=O)NCC(c1cccs1)S(=O)(=O)c1ccccc1 (centres undefined)	-27% (inactive)	
COc1cccc(N2CCN(C(=O)c3ccc4nc(N5CCC(C)CC5)sc4c3)CC2)c1	-71.7% (inactive)	
Cc1cccc(N2CCN(C(=O)c3ccc4c(c3)N(Cc3cccc(Cl)c3)C(=O)c3ccccc3S4=O)CC2C)c1 (centres undefined)	-32.2% (inactive)	
O=C(Nc1ccc(Oc2ccccc2)cc1)C1CCN(S(=O)(=O)c2ccccc2)CC1	-51.1% (inactive)	
CC1Cc2cc(S(=O)(=O)NCc3ccc(F)cc3)ccc2N1C(=O)C1CCC1 (centres undefined)	-29.9% (inactive)	
O=S(=O)(NCc1ccc(Cl)cc1)c1ccc(N2CCCCS2(=O)=O)cc1	-80.8% (inactive)	

Structure (SMILES)	activity change, positive = activation	Potency
COc1cc(C2CC(=O)c3c([nH]c(C(=O)OCc4ccc(C)cc4)c3C)C2)cc(OC)c1OC (centres undefined)	-56.6% (inactive)	
Cc1cc(NC(=O)NCc2ccc3c(c2)CCN3C(=O)c2ccccc2)ccc1Br	-79.8% (inactive)	
CCOc1ccc(-n2c(/C=C/c3cccc(F)c3)nc3cc(OC)c(OC)cc3c2=O)cc1	-47.7% (inactive)	
CCOC(=O)C1=C(CN2CCN(c3ccc(C)cc3C)CC2)NC(=O)NC1c1ccc(OC)cc1 (centres undefined)	-91.2% (inactive)	
COc1ccccc1NC(=O)CN1C(=O)C(C)(C)c2ccccc21	-10.4% (inactive)	
CCOc1ccc(NC(=O)c2ccc(F)c(S(=O)(=O)N(CC)Cc3ccccc3)c2)cc1	-86.7% (inactive)	
CCOc1ccc(S(=O)(=O)NCCc2sc3nc(-c4ccc(F)cc4)nn3c2C)cc1	-84.3% (inactive)	
COc1ccc(-c2nc3sc(CCNS(=O)(=O)c4ccccc4)c(C)n3n2)cc1	-7.69% (inactive)	
Cc1cccc(-n2nc(C)c(C(=O)N3CCN(c4ccccc4)CC3)c2-n2cccc2)c1	-44.8% (inactive)	
Cc1ccc(NC(=O)c2ccc(F)c(S(=O)(=O)N3CCc4ccccc4C3)c2)cc1F	-91.6% (inactive)	
O=C(Cn1c(=O)oc2cc(S(=O)(=O)N3CCCCCC3)ccc21)Nc1cccc(C(F)(F)F)c1	-27.5% (inactive)	
Cc1[nH]c2ccccc2c1CCNCc1ccc(C=CC(=O)NO)cc1		1900 nM (active)
Cc1cccc(C(=O)Nc2nc(-c3nnn(-c4cc(F)ccc4F)c3C)ns2)c1	-38.5% (inactive)	
COc1ccc(N2CCN(C(CNC(=O)C(=O)NCCc3ccccc3)c3cccnc3)CC2)cc1 (centres undefined)	-34.6% (inactive)	
COc1ccc(CCNC(=O)c2cc3sccc3n2Cc2ccc(Cl)cc2)cc1OC	-23.9% (inactive)	
Cc1ccc(C)c(N2CCN(C(=O)C3CCCN(S(=O)(=O)c4ccc5c(c4)oc(=O)n5C)C3)CC2)c1 (centres undefined)	-48.5% (inactive)	
Cc1oc(-c2cccc(Cl)c2)nc1CN1CCC(C(=O)NCCCN2CCN(c3ccc(F)cc3)CC2)CC1	-80.7% (inactive)	
COc1ccc(-c2nc(CSCC(=O)NCCc3ccc(OC)c(OC)c3)c(C)o2)cc1	-41.7% (inactive)	
O=S(=O)(NCC(c1ccco1)N1CCN(c2ccc(F)cc2)CC1)c1cc(F)ccc1F (centres undefined)	-21.2% (inactive)	
